Bioassay records as filed in PubChem.
GLP1R inv ag: qHTS of GLP-1 Receptor Inverse Agonists (Inhibition Mode) | Glucagon-like peptide 1 receptor (Homo sapiens), P43220 | HEK293 GLP-1R CRE-luciferase, luminescence, 24 h; GLP-1R form is constitutively active | Potency, µM (titrated, usually from 38.3 µM), without a hit: at the highest dose activity change, negative = inhibition, actives largely listed as inhibitors | 410,000 compounds, 1.6% hits | AID 624417, 2012; note: potency is the fitted concentration of half-maximal effect; % is set by controls: 0 for no effect and ±100 for the full control effect; nearly all actives have a fitted effect of over 55% in size
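Inverse agonism was detected as reduced cAMP-driven luciferase luminescence after 24 h compound treatment. The cells were HEK293 clones expressing constitutively active human GLP-1R with the reporter. Reporter-only and GPR119 cell lines served as counterscreen controls.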
mIDH1 inhibitor: qHTS for Inhibitors of mutant isocitrate dehydrogenase 1 (IDH1): qHTS; Potency, µM (titrated, usually from 76.6 µM), inactives show top-dose activity change, negative = inhibition, most hits filed as inhibitors; 390,000 compounds, 0.093% hits; Isocitrate dehydrogenase [NADP] cytoplasmic (Homo sapiens), O75874; AID 602179, 2012; IDH1-R132H enzyme, NADPH consumption, diaphorase/resazurin fluorescence; note: potency is the fitted concentration of half-maximal effect; % is set by controls: 0 for no effect and ±100 for the full control effect; nearly all actives have a fitted effect of over 65% in size
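IDH1-R132H (0.5 ug/mL dispensed) in pH 7.5 Tris buffer was preincubated 30 min with compound, then given a substrate mix of 0.016 mM NADPH and 2 mM alpha-KG for 80 min at room temperature; remaining NADPH was read by diaphorase/resazurin fluorescence.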
HEK293 tox: qHTS of GLP-1 Receptor Inverse Agonists: Cytotox Screen. Potency, µM (doses to about 38.3 µM), inactives show at the highest dose activity change, negative = inhibition, usual class: inhibitors. 410,000 compounds, 0.13% hits. AID 624418, 2012. HEK293 cAMP-luciferase reporter cells, luminescence, 24 h;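 note: loss of luciferase light is scored as toxicity; potency is the fitted concentration of half-maximal effect; % is set by controls: 0 for no effect and ±100 for the full control effect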
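Seeding density was 200 cells/uL; after overnight-length (12 h) culture, 23 nL compounds went on for 24 h at 37 °C. Readout used a luciferase detection reagent, luminescence taken after 12 min at room temperature.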
PTHR1 ag: qHTS for PTHR1 Agonists: Primary Screen; Parathyroid hormone/parathyroid hormone-related peptide receptor (Homo sapiens), Q03431; HEK293 GP2 PTHR1 cells, GloSensor cAMP luminescence, 1 h; Potency, µM (highest dose often 115 µM), for inactives: at the highest dose activation, usual class: activators; 410,000 compounds, 0.075% hits; AID 743266, 2014; note: potency is the fitted concentration of half-maximal effect; nearly all actives have a fitted effect of over 55% in size
Target sequence (Q03431 whole entry, looked up): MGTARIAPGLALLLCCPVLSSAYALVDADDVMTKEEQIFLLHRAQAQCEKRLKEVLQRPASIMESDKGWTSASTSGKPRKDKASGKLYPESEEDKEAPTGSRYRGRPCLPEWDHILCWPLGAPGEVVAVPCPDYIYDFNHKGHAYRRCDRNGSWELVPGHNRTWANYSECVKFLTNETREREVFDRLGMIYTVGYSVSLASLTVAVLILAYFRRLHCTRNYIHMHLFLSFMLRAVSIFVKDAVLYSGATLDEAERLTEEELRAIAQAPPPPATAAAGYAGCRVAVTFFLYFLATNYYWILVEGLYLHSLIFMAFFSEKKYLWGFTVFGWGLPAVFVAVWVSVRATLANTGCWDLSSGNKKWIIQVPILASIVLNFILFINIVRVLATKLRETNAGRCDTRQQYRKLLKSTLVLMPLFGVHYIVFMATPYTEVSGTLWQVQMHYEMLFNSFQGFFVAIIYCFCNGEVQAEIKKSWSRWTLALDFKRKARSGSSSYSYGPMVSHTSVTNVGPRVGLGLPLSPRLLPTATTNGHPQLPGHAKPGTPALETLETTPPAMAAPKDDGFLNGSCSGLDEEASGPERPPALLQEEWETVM
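HEK-293-derived GP2 cells expressing PTHR1 and a GloSensor cAMP reporter, 3,000/well, plated overnight, given luciferin plus IBMX (each 0.5 mM as added) for 1 h at 37 °C, then compound for 1 h at 37 °C. Luminescence was read after 15 min at room temperature.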
GLP1R ag: qHTS of GLP-1 Receptor Agonists | Glucagon-like peptide 1 receptor (Homo sapiens), P43220 | HEK293 GLP-1R CRE-luciferase, luminescence, 4-6 h; cells express a hypersensitive GLP-1R form | Potency, µM (series often up to 45.6 µM), for the others: at the highest dose activation, hits mostly activators | 380,000 compounds, 0.007% hits | AID 624172, 2012; note: potency is the fitted concentration of half-maximal effect; % of control where 0% means no effect
LDHA inh: qHTS assay for inhibitors of human lactate dehydrogenase; L-lactate dehydrogenase A chain (Homo sapiens), P00338; purified LDHA, NADH/diaphorase-resazurin fluorescence; hits give low values; activity change, % (values are at about 110 or 230 µM); 480,000 compounds, 0.15% hits; AID 1347041, 2019; in the data active = activity change below about -30%; inconclusive = mostly about -25% to -30%;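 note: plate controls were DMSO wells for no effect and wells without enzyme for full effect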
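Enzyme activity of human lactate dehydrogenase 5 (2 nM; 0.06 mM NADH, 0.2 mM pyruvate, 5 min, RT) is measured via a resazurin/diaphorase fluorescence readout of residual NADH.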
* = called active by the depositor; i = inactive; ? = inconclusive; · = no result given; [ ] = dose if it differs, or a comment. Rows were chosen to be rich in hits. Some 1.7% of all compounds tested hit in one or more screens of this group. Unless noted, calls come from the whole dose curve; as a rule, active = well fitted curve in the direction sought with a large enough effect; inconclusive = small, poorly fitted or top-dose-only effect, or another doubt; inactive = no such curve, though single readings can be large; an effect the other way counts as inactive or inconclusive.

SMILES	GLP1R inv ag	mIDH1 inhibitor	HEK293 tox	PTHR1 ag	GLP1R ag	LDHA inh
CS(=O)(=O)c1ccc(C2=C(CNC(=O)c3ccc([N+](=O)[O-])cc3)[C@H]3CC[C@@H](C2)N3CCOc2ccccc2)cc1	10µM*	3.0%	?	-19.6%	-3.6%	-3.9
O=C(COc1ccc2ccccc2c1)N1CCN(Cc2c[nH]c3ccccc23)CC1	11.2µM*	7.6%	-32.2%	-86.4%	-1.5%	-20.5
COc1ccc(CNCCc2cccc(F)c2)cc1	·	·	·	·	·	-12.1
COc1ccc2[nH]c(C)c(CCNCc3ccc(C(F)(F)F)cc3)c2c1	·	·	·	·	·	21.8
CC(C)C(=O)N1CCC(CN=Cc2c(O)n(C3CCCCC3)c(=O)n(C3CCCCC3)c2=O)CC1	2.82µM*	3.7%	-2.1%	i	-0.9%	4.2
O=c1c2ccccc2nc(N2CCCC2)n1-c1ccccc1	3.16µM*	-2.3%	-9.3%	-19.1%	14.6%	-1.1
COc1ccc(C(=O)C(CN2CCOCC2)c2ccccc2)cc1F (centres undefined)	-4.0%	6.9%	?	-59.6%	-35.1%	-2.7
CN(CCc1ccccc1)C(=O)c1ccc(NC(=O)Cc2cccc([N+](=O)[O-])c2)cc1	?	-2.1%	?	-50.4%	2.7%	-6.0
O=C(CSC1c2ccccc2Oc2ccccc21)Nc1ccc(C(=O)O)cc1	·	·	·	·	·	13.5
Cc1[nH]nc2c1C(c1ccc(-c3ccc(Cl)cc3)o1)SCC(=O)N2 (centres undefined)	·	·	·	·	·	22.0
c1ccc(Nc2c3c(nc4ccccc24)CCC3)cc1	11.2µM*	-10.6%	?	-34.8%	5.7%	14.6
COc1cccc(CC(=O)N2CCN(C(C)C(=O)NC(N)=O)CC2)c1 (centres undefined)	·	·	·	·	·	-0.2
Cc1ccc(C(C#N)=Cc2ccc3c(c2)OCO3)cc1	10µM*	2.5%	-11.6%	-47.3%	-0.1%	-0.3
CSc1ccc(CN2CCN(Cc3ccccc3Cl)CC2)cc1	?	3.6%	1.7%	i	-2.3%	-30.6*
COc1ccc(OC)c2sc(N(CCCN(C)C)C(=O)CCS(=O)(=O)c3ccccc3)nc12	?	-2.8%	10µM*	i	-26.8%	4.1
N#Cc1ccc(NC(=O)CCC2CCCCC2)cc1Cl	·	·	·	·	·	12.8
CN(C(=O)Oc1ccc(Cl)c2cccnc12)c1ccccc1	0.0%	2.1%	-2.4%	-14.6%	-5.3%	-9.9
CN1C(=O)C(=Cc2ccccc2OCc2ccc(Cl)cc2)C(=O)N(C)C1=O	11.8%	-3.7%	-3.6%	-5.4%	8.1%	-6.1
O=C(O)c1cc(I)cc(I)c1I	·	·	·	·	·	12.3
CCCCc1nc2ccccc2c(=O)n1-c1ccc(O)cc1	2.24µM*	-1.4%	-8.2%	i	26.7%	0.5
CCN(CC)S(=O)(=O)c1ccc(C)c(NCC(=O)Nc2ccc(C#N)c(Cl)c2)c1	5.62µM*	-0.5%	-26.2%	-31.5%	1.7%	5.2
COc1ccccc1CNCCc1ccccc1	·	·	·	·	·	-6.4
CC(OC(=O)c1cn(C)c2ccccc12)C(=O)Nc1ccc(C(N)=O)cc1 (centres undefined)	·	·	·	·	·	-0.6
Cn1cc(C(=O)OCC(=O)Nc2c(F)cccc2F)c2ccccc21	·	·	·	·	·	-0.9
O=C(OC1CCOC1=O)c1cccs1 (centres undefined)	·	·	·	·	·	2.9
SMILES	GLP1R inv ag	mIDH1 inhibitor	HEK293 tox	PTHR1 ag	GLP1R ag	LDHA inh
COc1cccc(C(=O)Oc2c(Sc3ccc(C)cc3)c(C)nn2C(C)(C)C)c1OC	3.16µM*	13.7%	?	-87.5%	·	2.6
CC1Oc2cc3c(-c4c(O)cc(O)c5c(O)c6c(cc45)OC(C)C(C)C6=O)c(O)cc(O)c3c(O)c2C(=O)C1C (centres undefined)	12.6µM*	-19.7%	?	-2.3%	-0.5%	5.7
CN(C)C(Cc1ccccc1)C(=O)c1c[nH]c2ccccc12 (centres undefined)	12.6µM*	7.7%	1.4%	i	-4.6%	1.3
COc1c(C)cc(C(=O)C2CCCN(Cc3ccccn3)C2)cc1C (centres undefined)	2.82µM*	-12.1%	?	i	20.3%	-0.8
Cc1ccccc1C(c1ncccc1C)N(C)C(=O)C1CCN(CCOc2ccc(Cl)cc2Cl)CC1 (centres undefined)	?	·	10µM*	i	-11.1%	0.6
COc1ccc(-n2c(/C=C/c3cccc(F)c3)nc3ccccc3c2=O)c(OC)c1	-18.5%	3.8%	-3.9%	-26.0%	9.5%	-1.1
O=c1c2cc(NC(=S)NCCCN3CCC(Cc4ccccc4)CC3)ccc2nc2n1CCCCC2	2.24µM*	4.1%	?	-30.0%	9.9%	-1.0
C[C@]12CC[C@@H](O)CC1=CCC1C2CC[C@@]2(C)C1CC[C@@H]2N (some centres undefined)	11.2µM*	13.1%	-13.6%	i	7.5%	-4.2
O=C(NCC1=C(c2cccc3ccccc23)C[C@@H]2CC[C@H]1N2Cc1ccco1)c1ccc([N+](=O)[O-])cc1	3.55µM*	4.1%	-28.3%	22.1%	-5.1%	-14.4
CC(C)OCCCNC(=O)c1c(N)n(Cc2cccs2)c2nc3ccccc3nc12	11.2µM*	-5.9%	245.9%	-24.7%[57.5 µM]	-9.7%	-0.8
CC(=O)c1cn(Cc2ccc(F)cc2)c2ccccc12	?	0.0%	-1.3%	-80.0%	1.0%	-8.6
CCC(C)NCCOCCOc1ccc(Cl)c2ccccc12 (centres undefined)	1.58µM*	-8.0%	?	-15.7%	-1.8%	-15.9
Cc1ccc(C2(c3ccc(C)cc3)CC2C(=O)Nc2ccc([N+](=O)[O-])cc2O)cc1 (centres undefined)	3.98µM*	20.9%	?	-48.3%	-38.7%	6.2
CCOc1cc(CN2CCN(C(=O)COc3ccc4ccccc4c3)CC2)ccc1OC	·	·	·	·	·	10.1
COc1ccc(CN2CCN(C(=O)COc3ccc4ccccc4c3)CC2)c(OC)c1	10µM*	-7.1%	-3.7%	i	-1.0%	-8.7
CSc1ccc(CN2CCN(C(=O)Cc3ccccc3)CC2)cc1	?	9.1%	7.3%	-76.5%	8.9%	-24.2
CCCOc1ccc(C(=O)C(CN2CCOCC2)c2ccccc2)cc1 (centres undefined)	7.08µM*	3.5%	?	i	-9.8%	-0.1
